Consider ten compounds from PubChem BioAssay (NCI).

Some test systems named below: RPMI-8226 leukemia; OVCAR-8 ovarian; OVCAR-5 ovarian; OVCAR-4 ovarian; SK-OV-3 ovarian; OVCAR-3 ovarian; NCI/ADR-RES ovarian; T-47D breast; MDA-MB-435 melanoma; SW-620 colon; MCF7 breast; HCT-116 colon; HCC-2998 colon; HS 578T breast; KM12 colon; BT-549 breast; IGROV1 ovarian.
Common to all, as to assay: NCI-60 one-dose screen, 48 h (100 = growth as untreated, 0 = no growth, -100 = all killed)
What all share (conditions): 10 µM unless noted

This is part of a sample that, as a whole, favours compounds with a hit. Of some 83,000 tested, about 20% had one in any assay.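 Assay: single dose, 48 h. Readout: percent growth (0 = no net growth; negative = cell death). Active: <10.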 Values without a mark were called inactive. The source made the active and inactive calls.

For `C=C(C)[C@H]1CC/C(C)=C/CC[C@]2(C)O[C@H]2CC/C(C=O)=C\C1O` (stereo partly drawn), the growth in the assay on RPMI-8226 leukemia was -17.5% (active); with OVCAR-8 ovarian, 107%; with OVCAR-5 ovarian it was 101%; in the assay on OVCAR-4 ovarian it was 109%; in the assay on SK-OV-3 ovarian, 102%; with OVCAR-3 ovarian, 124%. The growth was 109% in the assay on NCI/ADR-RES ovarian; 102% in the assay on T-47D breast; 120% with MDA-MB-435 melanoma; 108% with SW-620 colon; 97.2% in the assay on MCF7 breast; 105% with HCT-116 colon. Moreover, the growth with HCC-2998 colon is 111%.

Consider `CN1CCCC1c1cccnc1` (stereo not drawn), for which the growth in the assay on RPMI-8226 leukemia is 70.7%; with OVCAR-8 ovarian, 111%; with OVCAR-5 ovarian it was -6.38% (active); in the assay with OVCAR-4 ovarian it was 104%; in the assay with SK-OV-3 ovarian, 116%; with OVCAR-3 ovarian, 117%. Also, the growth is 112% in the assay with HS 578T breast; -37% (active) in the assay on NCI/ADR-RES ovarian; 110% in the assay with T-47D breast; 119% with MDA-MB-435 melanoma; 108% in the assay with SW-620 colon; 97.1% with MCF7 breast. The growth in the assay on HCT-116 colon and in the assay with KM12 colon was 104% in each case.

In the case of `CCS(=O)(=O)OCCCl`, the growth is 120% in the assay with RPMI-8226 leukemia; 103% in the assay with OVCAR-8 ovarian; 80.8% with OVCAR-5 ovarian; 100% in the assay with OVCAR-4 ovarian; 87.4% in the assay with SK-OV-3 ovarian; 104% in the assay on HS 578T breast. For the same compound, the growth is -5.43% (active) in the assay with NCI/ADR-RES ovarian; 102% in the assay on T-47D breast; 89.6% with BT-549 breast; 106% in the assay with MDA-MB-435 melanoma; 108% with SW-620 colon; 102% in the assay with MCF7 breast. The growth in the assay on HCT-116 colon was 107%; in the assay with KM12 colon, 115%.

Consider `O=C(CSc1nc2c(n1Nc1ccccc1)-c1ccccc1SC2)Nc1nc(-c2ccc(Cl)cc2)cs1`, for which the growth was 86.1% in the assay with RPMI-8226 leukemia; 57.3% in the assay on OVCAR-8 ovarian; 93.6% in the assay on OVCAR-5 ovarian; 8.37% (active) with OVCAR-4 ovarian; 86% in the assay on IGROV1 ovarian; 65.7% in the assay with OVCAR-3 ovarian. In addition, the growth in the assay with HS 578T breast was 23.4%; with NCI/ADR-RES ovarian, 66%; in the assay with T-47D breast it was 66.8%; in the assay on BT-549 breast, 93.9%; with MDA-MB-435 melanoma, 61%; in the assay on SW-620 colon, 28.2%. Also, the growth in the assay with MCF7 breast is 68.9%; in the assay on HCT-116 colon, 36.9%; in the assay on HCC-2998 colon it was 102%; in the assay on KM12 colon, 48.5%.

As to `Cc1cc2c(cc1[N+](=O)[O-])NC(CNC(C)C)CC2` (stereo not drawn), the growth in the assay with RPMI-8226 leukemia was 105%; in the assay on OVCAR-8 ovarian, 115%; in the assay with OVCAR-5 ovarian, 88.7%; with OVCAR-4 ovarian, 95.1%; in the assay on SK-OV-3 ovarian, 99.7%; in the assay on OVCAR-3 ovarian, 96.6%. The growth in the assay with HS 578T breast was 124%; in the assay on NCI/ADR-RES ovarian, 95.1%; with T-47D breast, 86.3%; with BT-549 breast it was 102%; in the assay on MDA-MB-435 melanoma, 107%; in the assay on SW-620 colon it was 111%. Besides, the growth is 105% in the assay on MCF7 breast, 96.2% in the assay on HCT-116 colon, 86.6% in the assay with HCC-2998 colon and 107% in the assay with KM12 colon.

Consider `COc1cccc2c1C(=O)c1c(O)c3c(c(O)c1C2=O)C[C@@](O)(/C(C)=N/NC(=O)c1cccc([N+](=O)[O-])c1)C[C@@H]3OC1CC(N)C(O)C(C)O1` (stereo partly drawn), for which the growth was -55.6% (active) with RPMI-8226 leukemia; -6.79% (active) with OVCAR-8 ovarian; -9.12% (active) with OVCAR-5 ovarian; -17.3% (active) in the assay with OVCAR-4 ovarian; -29.7% (active) in the assay on SK-OV-3 ovarian; -40.7% (active) in the assay on OVCAR-3 ovarian. In addition, the growth with HS 578T breast is -12.3% (active); in the assay on NCI/ADR-RES ovarian it was 58.3%; in the assay on T-47D breast it was -28.9% (active); in the assay on BT-549 breast, -14.9% (active); with MDA-MB-435 melanoma, -34.3% (active); with SW-620 colon, -43.5% (active). The growth with HCT-116 colon was -53.8% (active); in the assay with HCC-2998 colon, -58.2% (active).

As for `C[C@]12C[C@H](O)[C@H]3[C@@H](CCC4=CC(=O)CC[C@@]43C)[C@@H]1CC[C@@H]2C(=O)CO`, the growth with RPMI-8226 leukemia was 0.491% (active); in the assay with OVCAR-8 ovarian, 104%; in the assay with OVCAR-5 ovarian, 43.8%; in the assay with OVCAR-4 ovarian, 97.7%; with SK-OV-3 ovarian, 81.3%; with OVCAR-3 ovarian, 110%. In addition, the growth with HS 578T breast is 108%; with NCI/ADR-RES ovarian, -34.7% (active); with T-47D breast it was 92%; with MDA-MB-435 melanoma it was 103%; in the assay with SW-620 colon it was 99.1%; with MCF7 breast it was 101%. Also, the growth is 106% in the assay with HCT-116 colon and 99.9% in the assay on KM12 colon.

`c1ccc(-c2nnc(Nc3nnc(-c4ccccc4)s3)s2)cc1`: the growth in the assay with RPMI-8226 leukemia is 87.8%; in the assay with OVCAR-8 ovarian it was 103%; in the assay with OVCAR-5 ovarian, 100%; with OVCAR-4 ovarian, 101%; in the assay with IGROV1 ovarian, 86.7%; in the assay with OVCAR-3 ovarian it was 105%. For the same compound, the growth in the assay on HS 578T breast was 100%; in the assay on NCI/ADR-RES ovarian, 118%; in the assay with T-47D breast it was 93.8%; in the assay with BT-549 breast, 106%; in the assay on MDA-MB-435 melanoma it was 106%; with SW-620 colon, 98%. Further, the growth in the assay on MCF7 breast was 67.6%; in the assay on HCT-116 colon, 97.9%; in the assay on HCC-2998 colon, 108%; with KM12 colon, 113%.

On to `Nc1nc(Cl)c2[nH]cnc2n1`, for which the growth was 107% in the assay on RPMI-8226 leukemia; 109% with OVCAR-8 ovarian; 93.5% in the assay on OVCAR-5 ovarian; 101% in the assay with OVCAR-4 ovarian; 93.2% in the assay on SK-OV-3 ovarian; 125% with OVCAR-3 ovarian. The growth with HS 578T breast is 117%; in the assay with NCI/ADR-RES ovarian, 51%; in the assay with T-47D breast it was 103%; with MDA-MB-435 melanoma it was 102%; in the assay with SW-620 colon, 105%; in the assay on MCF7 breast, 108%. Moreover, the growth in the assay on HCT-116 colon was 104%; in the assay on HCC-2998 colon, -51.2% (active); with KM12 colon it was 109%.

For `O=C(Nc1cccc2ccccc12)c1cc2c(cc1Br)OCO2`, the growth with RPMI-8226 leukemia is 66.1%; in the assay with OVCAR-8 ovarian, 106%; in the assay on OVCAR-5 ovarian, 96.8%; in the assay with OVCAR-4 ovarian, 83.5%; in the assay with SK-OV-3 ovarian it was 80.9%; with OVCAR-3 ovarian, 104%. Also, the growth in the assay with HS 578T breast is 125%; in the assay with NCI/ADR-RES ovarian it was 92.5%; with T-47D breast it was 83.9%; in the assay with BT-549 breast, 61%; in the assay on MDA-MB-435 melanoma, 111%; in the assay with SW-620 colon, 100%. Further, the growth in the assay with MCF7 breast was 79.9%; in the assay with HCT-116 colon it was 236%; with HCC-2998 colon, 97.3%; with KM12 colon it was 103%.
